Measurements published in PubChem BioAssay (NCATS).
Results filed as inconclusive are left out. A number with no mark means an inactive call. Active and inactive are the calls of the source. Calls come from the whole dose curve; as a rule, active = well fitted activation curve with a large enough effect; inconclusive = small, poorly fitted or top-dose-only effect; inactive = no such curve, though single readings can be large or run the other way.

Test: Redox Reaction Profiling qHTS: Assay Interference Panel against the NCATS CANVASS Library (AID 1347401)
Settings: resazurin-DTT redox cycling, fluorescence, 15 min; series mostly up to 57.1 µM; activation (redox signal): at the top concentration
Source text: Natural products and their derivatives continue to be wellsprings of nascent therapeutic potential. However, many laboratories have limited resources for biological evaluation, leaving their previously isolated or synthesized compounds largely or completely untested. To address this issue, the Canvass library of natural products was assembled (https://tripod.nih.gov/canvass), in collaboration with academic and industry researchers, for quantitative high-throughput screening (qHTS) across a diverse set of cell-based and biochemical assays. The pure (>85% purity by liquid chromatography/mass spectrometry [LC/MS]) Canvass library of 346 natural products were submitted by 45 academic laboratories and companies around the world. We collected pure natural products to circumvent deconvolution and structure elucidation due to time and resource limitations. The library was formatted into 1536-well plates and evaluated in 50 qHTS (in an 11-pnt concentration series) bioassays with broad scope of disease-relevant mechanisms. The resulting data set from 50 different assays was then systematically analyzed to identify overall trends and specific natural products with interesting biological activities. Reported herein are the results of each individual qHTS and their corresponding assay protocol. This profiling assay measures the resazurin-to-resorufin redox reaction in the presence of DTT and compound, and serves as a useful surrogate assay for measuring potential compound redox liability National Center for Advancing Translational Sciences (NCATS), Rockville, MD National Institute of Health (NIH), Bethesda, Maryland
Redox Profiling assay protocol: 1. In a black-solid bottom, medium binding, 1536-well plates (Greiner 789176), 4 uL of [1x] 5uM Resazurin + 200 uM DTT + buffer (50 mM HEPES pH 7.3 + 50 mM NaCl) was dispensed (into columns 1 - 48, rows 1 - 32) using a BioRAPTR FRD dispenser (Beckman Coulter). 2. 23 nL of compounds were pin transferred into the assay plates (columns 5 - 48) using the Kalypsis pin tool (Wako USA) equipped with a 1536-well pin heads. This yields a final concentration range of 0.002 - 127 uM. Control compound Chloranil (NCGC00091254-06) was also pinned (23 nL) into column 2, rows 1 - 32 (working concentration 10 mM, 1:2 dilution; 16 points titrations; n = 2). The final concentration range for the Chloranil was 0.002 to 57.2 uM. For 100% activation control, a single dose of 23 nL Chloranil (350 uM working concentration) was pinned to columns 3 and 4, rows 1-32 for a final concentration of 2 uM. 3. The assay plates were centrifuged for 15 seconds at 1000 rpm. 4. An initial fluorescence readout was obtained using the ViewLux plate reader (PerkinElmer) using a 525 nm excitation and a 598 nm emission filters. 5. The assay plates were incubated for 15 minutes in the dark. 6. After incubation, the final fluorescence readout was obtained using the ViewLux plate reader (PerkinElmer) using a 525 nm excitation and a 598 nm emission filters.
Potency is the fitted concentration of half-maximal effect.

| SMILES | activation (redox signal) | Potency |
| --- | --- | --- |
| CO[C@@H](/C=C/CC/C=C/C(=O)O)[C@@H](O)[C@H](C)[C@@H](O)/C(C)=C/[C@H](C)C(=O)CCCC1CC(=O)NC(=O)C1 | 10.8% | – |
| CCC(=O)CCCCC[C@@H]1NC(=O)[C@H]2CCCCN2C(=O)[C@H]([C@@H](C)CC)NC(=O)[C@H](Cc2cn(OC)c3ccccc23)NC1=O | -16.4% | – |
| C[C@]12CC(O)C3[C@@H](CCC4C[C@@H](O)CC[C@@]43CO)[C@@]1(O)CCC2C1=CC(=O)OC1 (stereo not given in full) | 4.45% | – |
| CC[N@@+]1([O-])C[C@]2(C)CC[C@@H](O)[C@@]34C5C[C@H]6CC[C@@]5(C(C[C@H]23)C41)[C@H](O)[C@@]6(O)CO (stereo not given in full) | -18.5% | – |
| CO[C@@H](/C=C/CC/C=C/C(=O)O)[C@@H](O)[C@H](C)/C=C(\C)[C@@H](O)[C@H](C)C(=O)CCCC1CC(=O)NC(=O)C1 | 5.18% | – |
| COC(=O)C1=C2Nc3ccccc3[C@@]23CCN2CC(C(C)=O)C1C[C@H]23 (stereo not given in full) | -14.4% | – |
| CCN1C[C@]2(C)CC[C@@H](O)[C@]34C1[C@H](C[C@H]23)C12CCC(CC14)[C@](O)(CO)[C@H]2O (stereo not given in full) | -20.9% | – |
| NCCc1ccccc1 | -11.6% | – |
| C/C=C1/CN2CC[C@]34C(=Nc5ccccc53)[C@@H]2C[C@@H]1[C@H]4C(=O)OC | -17.8% [at 113 µM] | – |
| CC(=O)N[C@H]1CCN2CCC[C@H]12 | – | 63.2 µM (active) |
| C=C1[C@@H](C)[C@H]2[C@H](Cc3ccccc3)NC(=O)[C@]23OC(=O)/C=C/[C@H](O)CCC[C@@H](C)C/C=C/[C@H]3[C@@H]1O | -10.8% | – |
| CCCC[C@@H]1CC[C@H]2CCCC(CCC)N12 (stereo not given in full) | -2.9% | – |
| COc1ccc2c(c1)[nH]c1c(C)nccc12 | -23.9% [at 113 µM] | – |
| C[C@@H]1CC[C@@H](c2ccoc2)N2C[C@@]3(CC[C@@H]12)CS[C@@]1(CC[C@H]2[C@H](C)CC[C@@H](c4ccoc4)N2[C@@H]1O)C3 | -21.4% | – |
| CC1=CC2CC[C@@H]3[C@@H](C)C[C@H](C)[C@@H](C1)N23 (stereo not given in full) | -19.4% | – |
| c1ccc2c3c([nH]c2c1)CNCC3 | -22% | – |
| CC=C1CN(C=O)[C@H]2C[C@@H]1[C@@H](C(=O)OC)[C@@]13CCOC21Nc1ccccc13 (stereo not given in full) | -6.87% | – |
| COc1ccc2c3c([nH]c2c1)C(C)=NCC3 | -21.7% | – |
| CN1C(=O)[C@]23CC4C(C)(C)[C@@]5(C[C@@]41CN2CC[C@@]3(C)O)C(=O)Nc1c5ccc2c1OC=CC(C)(C)O2 (stereo not given in full) | -13% | – |
| CCN1C[C@]2(C)CC[C@H](O)[C@]34C1C(C[C@H]23)[C@@]12CC[C@H](CC14)[C@](O)(COC(=O)c1ccc(OC)c(OC)c1)[C@H]2O (stereo not given in full) | -19.6% | – |
| CN(C)Cc1c[nH]c2ccccc12 | -0.445% | – |
| CNCCc1ccccc1 | -21.6% | – |
| O=C(c1ccccc1O)c1[nH]c(Cl)c(Cl)c1-n1c(C(=O)c2ccccc2O)cc(Cl)c1Cl | -30.5% | – |
| CO[C@H](c1ccccc1)[C@H]1NC(=O)C(C)NC(=O)C(C[C@@H](C)CO)N(C)C(=O)[C@@H](C(O)c2cn(C(C)(C)C3CO3)c3ccccc23)NC(=O)C(C(C)C=C(C)C)NC(=O)C(CC(C)C)N(C)C(=O)C(C(C)C)NC1=O (stereo not given in full) | -5.37% [at 34.1 µM] | – |
| CC1=CC(=O)C2=C(C)C[C@H](O)[C@@H]3[C@H](OC(=O)[C@@H]3C)[C@@H]12 | -2.48% | – |
| CNCCc1ccc(O)cc1 | -23.4% | – |
| COc1ccc(C23Oc4cc(OC)cc(OC)c4[C@](O)([C@H](c4ccccc4)C2C(=O)NCCCCNC(=O)c2ccccc2)[C@@H]3O)cc1 (stereo not given in full) | -3.32% | – |
| CC[C@@H]1CN2CC[C@@]3(O)C(=Nc4cccc(OC)c43)[C@@H]2C[C@@H]1/C(=C\OC)C(=O)OC | -11.8% | – |
| CNCCc1c[nH]c2ccccc12 | -22% | – |
| CCCCC[C@@H]1OC(=O)[C@@H](C)N(C)C(=O)[C@H](CCCCC)OC(=O)C(C)N(C)C(=O)[C@H](CCCCC)OC(=O)[C@@H](C)N(C)C(=O)[C@H](CCCCC)OC(=O)C(C)N(C)C1=O (stereo not given in full) | -17.2% | – |
